Screening results as filed in PubChem.
In the library only some 4.8% were active in any assay of this set; here they are far more common.
hcDAF-12_act = H. contortus DAF-12 nuclear receptor activators, primary screen, cell-based, luminescence, HEK293, lit1-tk-luc reporter; HEK293 hcDAF-12 lit1-tk-luc reporter; 0% DMSO, 100% Δ7-dafachronic acid; activation, % at 6.8 µM; 370,000 tested, 1.4% active; AID 652067, 2013;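 active means activation above the mean of all tested compounds plus 3 SD, cut at about 5.5% in these data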;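 further: 100% = response to 3 µM Δ7-dafachronic acid high control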
SMARCA2_act = SMARCA2 (BRM) function activators, primary screen, cell-based, luminescence, high throughput | AID 652017, 2013 | 370,000 tested, 1% active | MG213 cells, MMTV-luciferase reporter, dexamethasone, overnight | activation, % at 9.1 µM; in the data active means activation above about 7.8%;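 further: 0% = vehicle wells and 100% = reference activator wells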
DAX1_inh-1 = DAX1 (NR0B1) inhibitors on StAR promoter, primary screen, cell-based, luminescence, SF-1 (NR5A1), full-length DAX-1. HEK293T StAR-luciferase reporter, SF-1/DAX-1 repression relief. inhibition, % at 6.8 µM. 370,000 tested, 1.1% active. AID 652010, 2013;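 active means inhibition above the mean over all tested compounds plus 3 SD, cut at about 3.6% in these data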;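 further: 0% = DAX-1 cells with DMSO and 100% = cells lacking DAX-1 with DMSO; higher inhibition means more luminescence from relief of DAX-1 repression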
DAX1_inh-2 = DAX1 (NR0B1) inhibitors, primary screen, cell-based, HEK293, Gal4-DAX1, luciferase luminescence; HEK293 Gal4-DAX1 luciferase reporter; AID 504766, 2011; inhibition, % at 6.75 µM; Nuclear receptor subfamily 0 group B member 1 (Homo sapiens), P51843; 340,000 tested, 0.99% active;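 active means inhibition above the mean over all tested compounds plus 3 SD, cut at about 4.2% in these data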;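 further: 0% = DAX1-transfected cells with DMSO and 100% = empty-vector control cells with DMSO; inhibition shows as a rise in luminescence from relieved DAX1 repression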
Target sequence (P51843 207-470 limits assumed): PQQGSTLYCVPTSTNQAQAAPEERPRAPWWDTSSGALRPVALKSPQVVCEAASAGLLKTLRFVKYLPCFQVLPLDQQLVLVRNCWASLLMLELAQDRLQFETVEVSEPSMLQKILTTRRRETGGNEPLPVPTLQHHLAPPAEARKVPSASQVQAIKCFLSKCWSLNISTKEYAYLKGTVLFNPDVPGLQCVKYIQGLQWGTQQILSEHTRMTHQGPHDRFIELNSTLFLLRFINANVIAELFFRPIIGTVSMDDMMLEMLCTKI
hgDAF-12_ag = H. glycines DAF-12 receptor agonists, primary screen, cell-based, luminescence, HEK293, GAL4 fusion, UAS-luciferase. Nuclear hormone receptor DAF-12 (Heterodera glycines), GAL4 fusion. HEK293 GAL4-hgDAF12 UAS-luciferase reporter, agonist luminescence; normalized to butyrate control. activation, % at 6.8 µM. 370,000 tested, 1.8% active. AID 687014, 2013;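 active means activation above a cutoff set at the mean of all screened compounds plus 3 SD, cut at about 10% in these data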;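 further: 0% = DMSO wells and 100% = sodium butyrate wells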
ssDAF-12_act = S. stercoralis DAF-12 nuclear receptor activators, primary screen, cell-based, luminescence, HEK293, GRIP1 co-expression, lit1-tk-luc. AID 652126, 2013. activation, % at 6.8 µM. Nuclear hormone receptor DAF-12 (Strongyloides stercoralis). 370,000 tested, 1% active. HEK293 ssDAF-12/GRIP1 lit1-tk-luc reporter; % of 3 µM dafachronic acid response;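 active means activation above the mean over all tested compounds plus 3 SD, cut at about 0.9% in these data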;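 further: 0% = DMSO-only wells and 100% = 3 µM delta7-dafachronic acid wells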
SMARCA2_conf = SMARCA2 (BRM) function activators, confirmation, cell-based, luminescence, triplicate. shares compounds with SMARCA2_act. MG213 cells, MMTV-luciferase with dexamethasone, overnight; MG213 cells expressing E1A, Rb sequestered; DMSO wells 0%, reference activator 100%. activation, % at 9.1 µM. 3,500 tested, 30% active. AID 652260, 2013;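 active means activation above its plate's cutoff, the mean activation of tested wells plus 3 SD, cut at about 7.9% in these data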
GAL4-VP16_Luc = GAL4-VP16 luciferase reporter activation, counter-screen for SMARCA2 (BRM) activator project, cell-based, pG5luc, luminescence, high throughput; shares compounds with SMARCA2_act; HEK293 GAL4-VP16 pG5luc reporter; scaled: DMSO wells 0%, SAHA wells 100%; activation, % at 9.1 µM; 3,500 tested, 41% active;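 active means activation above the solvent-only control well mean plus 3 SD, averaged across control plates, cut at about 5.2% in these data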
An asterisk follows results filed as active; nt = not tested or not shown.

SMILES hcDAF-12_act SMARCA2_act DAX1_inh-1 DAX1_inh-2 hgDAF-12_ag ssDAF-12_act SMARCA2_conf GAL4-VP16_Luc
Cc1cc(C)cc(NC(=O)c2nnn(Cc3cc(C)ccc3C)c2N)c1 nt nt nt -0.5 nt nt nt nt
C/C(Nc1cccc(F)c1)=C(/C#N)C(N)=O -0.5 8.3* -0.7 -0.4 1.9 -1.8 -2.5 -0.2
C/C(=N\NC(=O)c1cnccn1)c1ccc([N+](=O)[O-])cc1 0.2 9.6* 0.3 1.0 3.8 -1.0 3.9 2.8
COc1ccc(-c2cc(=O)n(-c3nc4ccccc4[nH]3)[nH]2)cc1 -0.1 8.4* 0.9 0.2 3.8 -0.3 18.1* 3.4
Cc1cccnc1N=O -0.3 -4.0 0.8 nt 2.1 -1.1 nt nt
COc1ccc(CCN(C)C(=O)CCc2nnc(-c3ccccc3)o2)cc1OC 4.0 11.4* 1.3 2.4 11.2* 0.2 13.2* 7.3*
Cc1cccc(Cn2cc(COC(=O)N3CCCC3)nn2)c1 -0.9 -4.4 -0.3 nt -1.6 -1.6 nt nt
